# Assay results published in patent US20240200044, “EVOLUTION OF TALENS” (President and Fellows of Harvard College, published 2024).
# Biological target: CBX8-directed TALE-omega K59E (synthetic construct, UniProt Q56830 SEQ:41-724, K59E)
# Assay: one_hybrid; versus canonical CBX8 TALE
# Conditions: tags: N-terminal FLAG-NLS, C-terminal RNAP omega; dsDNA, one strand shown
sequence,measurement,value
TTCAGGAGGGCTTCGGC,binding signal,2 fold decrease
